# Screening data as filed in PubChem BioAssay.
# GSH fluor – compound fluoresces at 488/530 nm on GSH beads; 0.25% of 190,000 active; GSH beads flow cytometry, compound fluorescence 488/530 nm; active compounds read high; fluorescence (KMESF) at 10 µM; in the data active = fluorescence above about 89;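 note: glutathione beads carrying GST-tagged Bcl family fusion proteins plus one bare bead set; values are compound well signal with DMSO vehicle wells as background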
# Avidin bead fluor – avidin bead compound fluorescence profile; Avidin beads, compound fluorescence 488/530 nm, flow cytometry; active compounds read high; fluorescence (KMESF) at 10 µM; 0.38% of 220,000 active; AID 1775; in the data active = fluorescence above about 47
# RGS7-Gao – regulators of human RGS7-Galphao interaction | Multiplexed bead flow cytometry, RGS7-Galphao binding; actives lie on both sides | binding response (% of control), % at 10 µM | 0.35% of 220,000 active; in the data active = binding response below about 49% or above about 150%; inconclusive = no clear call, values can overlap the other calls; inactive = in between;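 note: fluorescent Galphao held in activated GDP-AlF4 state binding bead-coupled RGS7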
# Target sequence (P09471 whole entry, looked up): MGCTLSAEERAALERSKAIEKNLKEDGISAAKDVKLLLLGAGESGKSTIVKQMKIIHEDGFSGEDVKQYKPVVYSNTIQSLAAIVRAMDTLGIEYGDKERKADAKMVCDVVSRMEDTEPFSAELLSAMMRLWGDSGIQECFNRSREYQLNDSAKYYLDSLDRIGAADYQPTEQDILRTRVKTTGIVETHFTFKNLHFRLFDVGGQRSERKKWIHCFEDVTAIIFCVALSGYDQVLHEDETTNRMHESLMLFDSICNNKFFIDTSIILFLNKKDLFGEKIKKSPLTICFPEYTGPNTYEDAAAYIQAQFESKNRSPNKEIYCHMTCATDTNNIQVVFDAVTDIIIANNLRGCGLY
# RGS4-Gao reg – human RGS4-Galphao interaction regulation; AID 1415; 0.33% of 220,000 active; binding response (% of control), % at 10 µM; Multiplexed bead flow cytometry, RGS4-Galphao binding; actives lie on both sides; P09471; in the data active = binding response below about 49% or above about 150%; inactive = in between;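 note: fluorescent Galphao activated with aluminum fluoride binding bead-coupled RGS4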
# RGS16-Gao – RGS16-Galphao interaction regulator (human). binding response (% of control), % at 10 µM. 0.38% of 220,000 active. bead-based flow cytometry RGS16-Galphao binding, fluorescence; actives lie on both sides. O15492+P09471. AID 1441;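 note: Galphao activated by GDP with aluminum fluoride before binding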
# RGS8-Gao reg – modulates binding of RGS8 to human Galphao; multiplexed bead flow cytometry; actives lie on both sides; 0.34% of 220,000 active; AID 1423; P09471; response (percent of control binding), % at 10 µM; in the data active = response below about 60% or above about 140%; inactive = in between;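 note: Galphao activated as the GDP aluminium fluoride complex binding bead-coupled RGS8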
# RGS-Gao – RGS4-Galphao interaction regulator (human). shares compounds with RGS16-Gao. multiplexed bead flow cytometry, RGS–Galpha-o binding. RGS4–Galpha-o binding response, % at 10 µM. 99% of 1,600 active;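 note: fluorescently labeled Galpha-o bound to GDP with aluminium fluoride binding biotinylated RGS beads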
# Avidin counter – counter-screen: compounds disrupting biotin binding to avidin beads; shares compounds with RGS16-Gao; streptavidin beads, fluorescein-biotin binding, flow cytometry; inhibition, % at 10 µM; 1,700 tested, under 10 active; AID 1783;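 active = inhibition above 50%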;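 note: median green fluorescence of gated singlet beads compared with DMSO control wells; 0% = DMSO wells and 100% = complete loss of bead fluorescence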
# RGS8-Gao single – RGS8-Galphao interaction regulation, single point confirmation; AID 1836; shares compounds with RGS16-Gao; bead-based flow cytometry RGS8-Galphao binding, fluorescence; actives lie on both sides; binding response (% of control), % at 10 µM; 3% of 1,700 active; in the data active = binding response below about 72% or above about 130%; inactive = in between;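 note: Galphao activated as GDP AlF4 complex before binding bead RGS8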
# RGS7-Gao confirm – confirmation of regulators of human RGS7-Galphao interaction; shares compounds with RGS16-Gao; bead-based flow cytometry RGS7-Galphao binding; actives lie on both sides; response (percent of control binding), % at 10 µM; 7.8% of 1,700 active; AID 1837; in the data active = response below about 75% or above about 130%; inactive = in between;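 note: fluorescent Galphao activated with GDP and aluminum fluoride binding bead-coupled RGS7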
# RGS16-Gao conf – RGS16-Galphao interaction regulation, single point confirmation. AID 1838. 4% of 1,700 active. bead-based flow cytometry, RGS16-Galphao binding; actives lie on both sides. response (% of control binding), % at 10 µM. shares compounds with RGS16-Gao; in the data active = response below about 74% or above about 130%; inactive = in between;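 note: Galphao activated as the GDP aluminium fluoride complex binding bead-coupled RGS16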
# RGS4-Gao single – confirmation of regulators of human RGS4-Galphao interaction; shares compounds with RGS16-Gao; RGS4-Galphao binding, multiplexed bead flow cytometry; actives lie on both sides; binding response (% of control), % at 10 µM; 4% of 1,700 active; AID 1840; in the data active = binding response below about 74% or above about 130%; inactive = in between
# RGS19-Gao conf – RGS19-Galphao interaction regulation, single point confirmation. response (percent of control binding), % at 10 µM. 5% of 1,700 active. shares compounds with RGS16-Gao. bead-based flow cytometry RGS19-Galphao binding; actives lie on both sides; in the data active = response below about 50% or above about 160%; inactive = in between;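 note: 100% = no compound control and 0% = blank background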
# Target sequence (P09471 whole entry, looked up): as above
# Target sequence (P49795 whole entry, looked up): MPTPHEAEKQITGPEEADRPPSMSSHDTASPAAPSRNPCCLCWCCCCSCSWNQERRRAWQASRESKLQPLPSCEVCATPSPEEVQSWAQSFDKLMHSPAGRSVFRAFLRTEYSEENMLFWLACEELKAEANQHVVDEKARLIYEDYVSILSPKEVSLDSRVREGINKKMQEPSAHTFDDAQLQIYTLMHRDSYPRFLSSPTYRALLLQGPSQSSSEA
# Numbers without * were called inactive; i = inactive; ? = inconclusive; . = not tested or not shown; [ ] = dose if it differs, or a comment. The list is not random: actives were taken first. Their share in the collection is about 1.2%. Unless noted, the rule behind the calls is not given here.
SMILES,GSH fluor,Avidin bead fluor,RGS7-Gao,RGS4-Gao reg,RGS16-Gao,RGS8-Gao reg,Avidin counter,RGS8-Gao single,RGS7-Gao confirm,RGS16-Gao conf,RGS4-Gao single,RGS19-Gao conf,others
COc1ccc(Cl)cc1NC(=O)C1COc2ccccc2O1 (stereo not given),12,9,103,102,103,100,.,.,.,.,.,.,
CCC(=O)N1CCc2cc(Br)cc(S(=O)(=O)NCc3ccco3)c21,23,10,98,102,104,101,.,.,.,.,.,.,
N/C(=N\NC(=O)c1ccc(Cl)cc1)c1cnccn1,.,7,?,93,96,102,.,.,.,.,.,.,
CC(C)(C)c1ccc(-c2noc(-c3ccno3)n2)cc1,.,4,?,98,98,99,.,.,.,.,.,.,
CCOc1ccc(C(C)NC(=S)NCc2ccc(Cl)cc2)cc1 (stereo not given),11,11,106,100,99,99,.,.,.,.,.,.,
CCOC(=O)Cn1nc(-c2ccc(Cl)cc2)cc1N,6,10,100,102,103,101,.,.,.,.,.,.,
C/C(Cc1ccccc1)=N\NC(=O)CCCCCC(=O)N/N=C(\C)Cc1ccccc1,24,3,101,101,102,98,.,.,.,.,.,.,
COc1ccc(C2=NN(C(=S)Nc3ccccc3)C(c3ccccc3)C2)cc1 (stereo not given),11,12,118,117,385*[activator],134,0,106,102,109,105,118,RGS-Gao=117*
COc1ccc(-n2nc(C(=O)NCC(=O)Nc3ccccn3)c3ccccc3c2=O)cc1Cl,19,40,110,167*[activator],161,106,2,102,98,100,96,102,
CCCCNC(=O)CN(CCc1ccccc1)S(C)(=O)=O,12,23,133,169*[activator],149,108,i,107,118,110,114,109,
CCOCCNC(=O)c1ccccc1C(=O)NCCOCC,9,16,99,110,123,102,.,.,.,.,.,.,
CCOc1ccc(-c2nc(N)ncc2Oc2ccccc2Br)c(O)c1,35,29,99,97,98,100,.,.,.,.,.,.,
COc1ccc(-c2ccc(SCC(=O)N3CCCC3)nn2)cc1OC,11,19,94,97,104,99,.,.,.,.,.,.,
CCn1nnc(NC(=O)CSc2ccc(Cl)cc2)n1,34,.,.,.,.,.,0,97,90,100,93,114,
O=C(Nc1cccc([N+](=O)[O-])c1)Nc1cccc([N+](=O)[O-])c1,12,25,105,102,100,102,.,.,.,.,.,.,
NC(=O)c1ccc(NC(=O)c2ccc(CN3CCOCC3)cc2)cc1,34,.,.,.,.,.,-2,101,102,101,101,99,
Cc1c(Cl)cccc1NC(=S)NC(=O)CCN1C(=O)c2ccccc2C1=O,5,0,47*,49*,61,62,0,108,104,111,106,106,
O=C1C(=O)N(Cc2ccccc2)C(=O)N1CCOc1ccccc1,19,7,52,56,49,58*,0,103,102,104,105,91,RGS-Gao=56*
CCCCNC(=O)CSc1nc2ccsc2c(=O)n1C1CCN(C(=O)OCC)CC1,22,29,98,98,97,102,.,.,.,.,.,.,
COc1ccc(NC(=S)N2CCNC(=O)C2CC(=O)Nc2cccc(Cl)c2C)cc1 (stereo not given),9,8,94,95,9.7*,79,0,95,95,94,96,92,RGS-Gao=95*
O=C(CSC1c2ccccc2C(=O)N1c1ccccc1)N1CCOCC1 (stereo not given),8,6,100,99,91,97,.,.,.,.,.,.,
Cc1cc(C)cc(OCC(=O)OCC(=O)Nc2ccc(Cl)cn2)c1,16,8,105,105,103,107,.,.,.,.,.,.,
CCc1nnc(NC(=O)c2cccc(S(=O)(=O)N3CCc4ccccc43)c2)s1,22,0,23*,28*,3.0*,19*,-2,100,91,100,98,95,
CCC(CC)C(=O)NCCc1ccc(OC)cc1,34,.,.,238*[activator],.,.,2,97,97,97,98,99,
COc1cc(CC(NC(C)=O)C(=O)NC2CCN(C(=O)c3cc(OC)c(OC)c(OC)c3)CC2)cc(OC)c1 (stereo not given),11,10,119,110,284,141*[activator],-1,102,105,103,104,102,RGS-Gao=110*
SMILES,GSH fluor,Avidin bead fluor,RGS7-Gao,RGS4-Gao reg,RGS16-Gao,RGS8-Gao reg,Avidin counter,RGS8-Gao single,RGS7-Gao confirm,RGS16-Gao conf,RGS4-Gao single,RGS19-Gao conf,others
Cc1cccc(-n2ncc3c(N(C)C4CCCCC4)ncnc32)c1,.,7,?,105,110,105,.,.,.,.,.,.,
COC(=O)c1ccccc1NC(=S)N(Cc1ccc2c(c1)OCO2)Cc1cc2ccc(C)cc2[nH]c1=O,8,16,103,105,107,105,.,.,.,.,.,.,
O=C1NC[C@@H](Cc2cccc3ccccc23)N(CCc2cc(C(F)(F)F)cc(C(F)(F)F)c2)C1=O,.,.,?,107,104,102,.,.,.,.,.,.,
Cn1c(SCCCC(=O)c2ccc(F)cc2)nnc1-c1ccncc1,16,9,102,100,105,100,.,.,.,.,.,.,
COc1ccc(/C(O)=C2/C(=O)C(=O)N(Cc3ccco3)C2c2cccs2)cc1 (stereo not given),17,23,107,103,110,104,.,.,.,.,.,.,
OCCC1CN(Cc2ccc(Oc3ncccn3)cc2)CCN1C1CCCCC1 (stereo not given),.,159*,?,147,88,48*,-1,102,100,102,100,97,RGS-Gao=147*
COc1cc(OC)c(OC)cc1NC(=O)CC1COc2ccccc2O1 (stereo not given),17,8,102,105,105,102,.,.,.,.,.,.,
O=C(Cn1cc(C(F)(F)F)ccc1=O)N/N=C/c1ccc(F)cc1,8,13,103,101,102,99,.,.,.,.,.,.,
CC(C)(C)c1ccc(-c2nc(-c3ccncc3)no2)cc1,20,3,89,81,23*,75,.,.,.,.,.,.,RGS-Gao=81*
